Measurements: the supplement of paper PMC11732987, “Enantioselective OTUD7B fragment discovery through chemoproteomics screening and high-throughput optimisation” (Communications Chemistry, 2025)

How the values were obtained:
Experiment in all cases: log2 ratio of Biotin-Ahx-Ub-VS probe labelling (fragment/DMSO); higher = less target engagement (more negative = stronger competition), active = hit call of the paper (q ≤ 0.05, log2 ratio ≤ -1)
Conditions in all cases: compound concentration: 200 uM; treatment time: 3 h
[1] = target: USP16 (UniProt Q9Y5T5)
Method in brief: (§1)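 Global-median-normalised Spectronaut label-free quantities were compared by unpaired t-test, and values are average log2 ratios of fragment over vehicle. Only proteins with ≥2 unique peptides were used. HEK293T lysate (495 µg per sample) was treated in triplicate with fragment at 200 µM or vehicle for 3 h and then with Biotin-Ahx-Ub-VS at 0.5 µM final for 1 h. Labelled DUBs were then NeutrAvidin-enriched, digested with LysC and trypsin, and run by diaPASEF LC-MS/MS.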

[2] = target: T1, USP19 (UniProt O94966)
T1 sequence (whole entry): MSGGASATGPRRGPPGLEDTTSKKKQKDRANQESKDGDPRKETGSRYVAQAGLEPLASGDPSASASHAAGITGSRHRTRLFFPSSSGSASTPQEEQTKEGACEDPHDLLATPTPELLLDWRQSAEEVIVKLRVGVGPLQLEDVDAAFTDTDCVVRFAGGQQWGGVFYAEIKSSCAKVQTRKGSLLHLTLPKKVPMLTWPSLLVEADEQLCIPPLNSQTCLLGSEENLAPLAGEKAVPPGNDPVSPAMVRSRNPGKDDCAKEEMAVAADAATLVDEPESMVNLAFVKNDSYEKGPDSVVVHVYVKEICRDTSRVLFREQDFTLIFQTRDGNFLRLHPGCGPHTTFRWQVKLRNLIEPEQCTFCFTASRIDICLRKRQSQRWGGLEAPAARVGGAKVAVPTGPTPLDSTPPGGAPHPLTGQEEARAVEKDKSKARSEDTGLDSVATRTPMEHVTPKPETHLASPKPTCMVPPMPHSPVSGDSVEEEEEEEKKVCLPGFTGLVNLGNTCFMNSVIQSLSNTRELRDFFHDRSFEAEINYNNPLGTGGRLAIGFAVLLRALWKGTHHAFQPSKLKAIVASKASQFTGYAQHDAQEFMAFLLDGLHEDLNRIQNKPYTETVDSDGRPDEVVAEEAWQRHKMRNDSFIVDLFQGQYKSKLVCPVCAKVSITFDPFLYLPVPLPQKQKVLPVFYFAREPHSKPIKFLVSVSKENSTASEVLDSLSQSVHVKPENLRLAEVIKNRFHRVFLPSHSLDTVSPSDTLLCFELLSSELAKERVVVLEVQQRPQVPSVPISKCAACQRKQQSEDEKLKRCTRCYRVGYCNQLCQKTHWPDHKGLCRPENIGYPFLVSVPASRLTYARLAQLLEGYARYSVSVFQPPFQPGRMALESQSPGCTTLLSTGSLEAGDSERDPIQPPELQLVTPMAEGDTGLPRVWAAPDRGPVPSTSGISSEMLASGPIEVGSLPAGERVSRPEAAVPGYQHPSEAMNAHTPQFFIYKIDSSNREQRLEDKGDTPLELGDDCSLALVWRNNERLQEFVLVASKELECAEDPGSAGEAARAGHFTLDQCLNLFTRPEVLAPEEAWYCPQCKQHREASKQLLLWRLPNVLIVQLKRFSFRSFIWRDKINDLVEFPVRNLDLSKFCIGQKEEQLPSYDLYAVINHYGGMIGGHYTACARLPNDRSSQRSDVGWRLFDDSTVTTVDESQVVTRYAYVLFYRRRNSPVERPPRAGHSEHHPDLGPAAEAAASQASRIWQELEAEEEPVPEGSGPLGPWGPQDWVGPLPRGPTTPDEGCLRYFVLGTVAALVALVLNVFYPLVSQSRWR
Method in brief: as §1

[3] = target: USP24 (UniProt Q9UPU5)
Method in brief: as §1

[4] = target: T2, USP25 (UniProt Q9UHP3)
T2 sequence (whole entry): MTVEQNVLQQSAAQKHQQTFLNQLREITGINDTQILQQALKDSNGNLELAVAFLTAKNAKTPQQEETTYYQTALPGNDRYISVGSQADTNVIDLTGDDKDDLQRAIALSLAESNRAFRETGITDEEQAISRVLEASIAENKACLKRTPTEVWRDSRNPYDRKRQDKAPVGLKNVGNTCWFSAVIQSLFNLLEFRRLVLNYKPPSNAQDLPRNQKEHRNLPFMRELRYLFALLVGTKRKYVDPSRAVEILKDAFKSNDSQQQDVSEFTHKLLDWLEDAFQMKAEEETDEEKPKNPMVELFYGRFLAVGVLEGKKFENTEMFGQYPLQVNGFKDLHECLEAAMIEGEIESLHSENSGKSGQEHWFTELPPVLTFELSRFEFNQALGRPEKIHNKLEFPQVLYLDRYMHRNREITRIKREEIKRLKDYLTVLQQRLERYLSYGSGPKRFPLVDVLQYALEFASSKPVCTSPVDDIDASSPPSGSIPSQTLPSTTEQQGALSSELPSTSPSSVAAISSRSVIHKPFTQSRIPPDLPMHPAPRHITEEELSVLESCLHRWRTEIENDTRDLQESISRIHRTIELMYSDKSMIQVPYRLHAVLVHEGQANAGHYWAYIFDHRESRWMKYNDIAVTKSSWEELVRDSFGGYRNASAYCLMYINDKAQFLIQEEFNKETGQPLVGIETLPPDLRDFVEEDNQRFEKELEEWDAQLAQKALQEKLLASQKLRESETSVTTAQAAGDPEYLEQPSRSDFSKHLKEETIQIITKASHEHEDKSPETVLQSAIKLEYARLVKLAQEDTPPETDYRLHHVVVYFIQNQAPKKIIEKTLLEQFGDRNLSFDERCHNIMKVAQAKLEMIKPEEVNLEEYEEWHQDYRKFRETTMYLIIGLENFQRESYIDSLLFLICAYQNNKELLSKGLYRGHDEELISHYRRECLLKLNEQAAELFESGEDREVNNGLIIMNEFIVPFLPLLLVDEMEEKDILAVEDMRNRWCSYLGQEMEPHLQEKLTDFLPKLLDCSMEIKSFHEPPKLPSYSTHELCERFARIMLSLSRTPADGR
Method in brief: as §1

[5] = target: T3, USP28 (UniProt Q96RU2)
T3 sequence (whole entry): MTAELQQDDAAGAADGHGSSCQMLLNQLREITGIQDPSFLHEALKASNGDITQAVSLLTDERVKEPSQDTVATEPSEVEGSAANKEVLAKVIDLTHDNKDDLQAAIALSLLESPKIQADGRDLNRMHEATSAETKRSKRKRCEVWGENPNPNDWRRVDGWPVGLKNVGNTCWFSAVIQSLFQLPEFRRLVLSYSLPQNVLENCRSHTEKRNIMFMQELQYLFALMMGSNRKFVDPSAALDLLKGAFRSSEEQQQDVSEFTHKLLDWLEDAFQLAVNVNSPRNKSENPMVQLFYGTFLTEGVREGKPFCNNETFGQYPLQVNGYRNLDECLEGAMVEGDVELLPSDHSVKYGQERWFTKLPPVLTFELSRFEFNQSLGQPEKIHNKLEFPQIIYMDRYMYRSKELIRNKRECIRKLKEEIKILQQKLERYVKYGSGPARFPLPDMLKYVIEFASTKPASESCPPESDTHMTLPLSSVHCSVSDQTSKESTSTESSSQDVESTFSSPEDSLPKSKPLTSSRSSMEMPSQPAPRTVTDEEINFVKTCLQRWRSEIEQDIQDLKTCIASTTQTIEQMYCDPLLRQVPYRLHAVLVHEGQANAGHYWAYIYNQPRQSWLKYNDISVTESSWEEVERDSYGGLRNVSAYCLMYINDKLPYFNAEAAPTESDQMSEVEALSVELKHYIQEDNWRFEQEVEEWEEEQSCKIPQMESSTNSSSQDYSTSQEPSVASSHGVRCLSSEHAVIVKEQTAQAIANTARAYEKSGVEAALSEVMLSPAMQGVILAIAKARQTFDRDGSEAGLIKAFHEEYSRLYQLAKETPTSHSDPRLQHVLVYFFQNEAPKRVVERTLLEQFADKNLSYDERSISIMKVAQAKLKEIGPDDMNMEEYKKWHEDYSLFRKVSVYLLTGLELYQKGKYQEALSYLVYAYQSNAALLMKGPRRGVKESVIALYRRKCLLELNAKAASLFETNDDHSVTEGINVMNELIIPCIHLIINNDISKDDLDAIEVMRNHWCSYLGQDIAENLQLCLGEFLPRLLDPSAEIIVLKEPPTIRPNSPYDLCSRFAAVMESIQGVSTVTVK
Method in brief: as §1

Measured: log2 ratio of Biotin-Ahx-Ub-VS probe labelling

USP24, sequence (Q9UPU5 whole entry): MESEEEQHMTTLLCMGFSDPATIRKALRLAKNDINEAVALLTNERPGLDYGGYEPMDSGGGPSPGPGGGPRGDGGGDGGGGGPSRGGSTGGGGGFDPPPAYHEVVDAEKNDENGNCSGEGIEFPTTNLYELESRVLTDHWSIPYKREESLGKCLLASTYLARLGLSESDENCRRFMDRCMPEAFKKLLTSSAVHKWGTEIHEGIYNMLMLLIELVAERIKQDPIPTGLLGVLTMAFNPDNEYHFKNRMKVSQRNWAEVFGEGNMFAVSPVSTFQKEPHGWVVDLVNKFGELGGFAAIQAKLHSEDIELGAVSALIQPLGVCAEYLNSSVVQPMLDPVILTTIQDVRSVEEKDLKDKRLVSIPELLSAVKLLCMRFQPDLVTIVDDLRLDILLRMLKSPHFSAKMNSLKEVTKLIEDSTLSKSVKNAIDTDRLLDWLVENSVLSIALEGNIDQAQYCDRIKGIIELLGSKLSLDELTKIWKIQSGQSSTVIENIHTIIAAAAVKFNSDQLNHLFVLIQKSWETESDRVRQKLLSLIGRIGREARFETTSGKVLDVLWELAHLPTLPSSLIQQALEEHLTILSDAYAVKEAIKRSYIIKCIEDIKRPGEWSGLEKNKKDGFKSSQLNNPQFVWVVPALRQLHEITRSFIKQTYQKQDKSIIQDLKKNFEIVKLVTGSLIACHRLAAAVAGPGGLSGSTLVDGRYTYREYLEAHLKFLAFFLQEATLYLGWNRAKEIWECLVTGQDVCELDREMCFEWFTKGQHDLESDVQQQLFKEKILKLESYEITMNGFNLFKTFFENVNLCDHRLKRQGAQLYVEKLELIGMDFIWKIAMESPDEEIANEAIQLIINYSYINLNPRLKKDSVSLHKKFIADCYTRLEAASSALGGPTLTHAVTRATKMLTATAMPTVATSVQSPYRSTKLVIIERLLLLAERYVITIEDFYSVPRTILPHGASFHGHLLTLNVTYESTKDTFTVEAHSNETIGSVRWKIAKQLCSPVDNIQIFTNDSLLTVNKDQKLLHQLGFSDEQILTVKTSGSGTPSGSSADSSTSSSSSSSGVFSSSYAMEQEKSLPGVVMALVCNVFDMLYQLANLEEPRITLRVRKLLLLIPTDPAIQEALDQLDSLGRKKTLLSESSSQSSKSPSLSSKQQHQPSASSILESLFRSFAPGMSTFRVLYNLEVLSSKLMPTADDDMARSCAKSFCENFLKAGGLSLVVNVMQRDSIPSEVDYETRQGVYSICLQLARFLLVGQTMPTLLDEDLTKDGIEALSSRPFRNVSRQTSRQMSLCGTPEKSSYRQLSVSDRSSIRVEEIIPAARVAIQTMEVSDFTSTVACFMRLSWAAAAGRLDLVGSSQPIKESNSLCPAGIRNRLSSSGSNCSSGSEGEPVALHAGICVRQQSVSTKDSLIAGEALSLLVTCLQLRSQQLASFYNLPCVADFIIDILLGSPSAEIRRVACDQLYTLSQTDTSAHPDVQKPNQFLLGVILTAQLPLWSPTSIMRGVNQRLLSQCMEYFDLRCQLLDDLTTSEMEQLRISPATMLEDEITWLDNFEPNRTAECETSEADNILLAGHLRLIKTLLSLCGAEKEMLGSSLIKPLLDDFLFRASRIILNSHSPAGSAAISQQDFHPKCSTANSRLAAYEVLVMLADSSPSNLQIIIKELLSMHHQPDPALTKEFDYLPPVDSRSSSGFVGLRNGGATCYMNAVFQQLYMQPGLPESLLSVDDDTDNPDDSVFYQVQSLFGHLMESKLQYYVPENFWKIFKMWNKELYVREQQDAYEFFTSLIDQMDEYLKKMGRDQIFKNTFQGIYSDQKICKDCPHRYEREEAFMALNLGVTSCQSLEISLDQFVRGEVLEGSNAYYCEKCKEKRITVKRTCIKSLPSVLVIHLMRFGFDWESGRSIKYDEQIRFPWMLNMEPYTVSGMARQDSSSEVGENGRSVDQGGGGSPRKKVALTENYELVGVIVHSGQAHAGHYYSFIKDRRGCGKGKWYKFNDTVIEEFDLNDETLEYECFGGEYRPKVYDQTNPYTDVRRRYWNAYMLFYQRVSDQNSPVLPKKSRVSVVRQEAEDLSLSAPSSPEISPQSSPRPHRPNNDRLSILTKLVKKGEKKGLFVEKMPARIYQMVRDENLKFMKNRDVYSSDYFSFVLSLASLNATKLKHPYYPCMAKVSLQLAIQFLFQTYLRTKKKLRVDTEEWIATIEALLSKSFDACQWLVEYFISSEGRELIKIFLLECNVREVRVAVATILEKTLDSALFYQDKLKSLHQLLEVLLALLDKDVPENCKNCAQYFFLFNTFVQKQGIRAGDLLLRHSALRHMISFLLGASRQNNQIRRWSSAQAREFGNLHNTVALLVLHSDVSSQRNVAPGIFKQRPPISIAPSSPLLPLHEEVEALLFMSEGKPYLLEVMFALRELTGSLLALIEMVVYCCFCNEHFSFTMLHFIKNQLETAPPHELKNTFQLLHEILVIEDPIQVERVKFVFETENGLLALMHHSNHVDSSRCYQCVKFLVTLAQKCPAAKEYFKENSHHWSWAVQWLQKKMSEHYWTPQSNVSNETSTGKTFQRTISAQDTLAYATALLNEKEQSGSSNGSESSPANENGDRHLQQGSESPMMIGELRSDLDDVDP
USP16, sequence (Q9Y5T5 whole entry, looked up, the tested form may be a part): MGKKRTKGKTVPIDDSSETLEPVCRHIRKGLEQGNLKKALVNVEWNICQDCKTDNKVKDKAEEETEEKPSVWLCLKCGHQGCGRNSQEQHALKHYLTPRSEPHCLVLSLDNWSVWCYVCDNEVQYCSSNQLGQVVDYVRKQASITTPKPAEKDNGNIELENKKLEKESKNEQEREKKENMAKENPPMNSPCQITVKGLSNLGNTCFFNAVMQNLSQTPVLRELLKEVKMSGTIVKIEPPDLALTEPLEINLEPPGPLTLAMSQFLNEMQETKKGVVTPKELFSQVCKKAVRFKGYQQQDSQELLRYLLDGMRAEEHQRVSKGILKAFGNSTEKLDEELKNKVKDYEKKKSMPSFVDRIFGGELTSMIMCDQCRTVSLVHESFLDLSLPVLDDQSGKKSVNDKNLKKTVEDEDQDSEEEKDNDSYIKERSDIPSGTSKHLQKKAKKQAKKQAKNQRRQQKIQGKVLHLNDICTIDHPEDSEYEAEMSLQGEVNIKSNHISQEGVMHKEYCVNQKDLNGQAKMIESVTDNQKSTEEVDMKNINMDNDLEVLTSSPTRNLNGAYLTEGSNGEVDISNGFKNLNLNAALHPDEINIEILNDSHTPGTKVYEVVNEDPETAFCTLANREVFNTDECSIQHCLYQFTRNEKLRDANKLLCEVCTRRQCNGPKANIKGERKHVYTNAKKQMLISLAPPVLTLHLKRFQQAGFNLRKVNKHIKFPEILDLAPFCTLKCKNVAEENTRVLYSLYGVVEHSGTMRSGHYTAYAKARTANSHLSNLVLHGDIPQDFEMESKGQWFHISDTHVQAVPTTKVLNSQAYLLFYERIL

O=C(CCl)NCC1(c2ccccc2)CC1
inactive: [1] 0.0406 | [2] -0.058 | [3] -0.208 | [4] -0.366 | [5] -0.447
